Source: ChEMBL document CHEMBL3988442, “University of Dundee, Small-Polar-MMV Screening Library” (2021)
For some of these results: Measured potencies and affinities stand elsewhere.

Experiments:
Set-up in all cases: scale not given: direction of the effect not stated beside the values
[1] = target: Protein translocase subunit SecA (Escherichia coli (strain K12)) (UniProt P10408); experiment: Assay to Identify E. coli SecA ATPase Inhibitors; format: functional; conditions: 30 µM
[2] = target: T1, Ubiquitin-activating enzyme e1, putative (Leishmania donovani (strain BPK282A1)) (UniProt E9BSI1); experiment: Leishmania donovani Ubiquitin Activating Enzyme (LdE1); format: functional; conditions: 30 µM
T1 sequence (whole entry): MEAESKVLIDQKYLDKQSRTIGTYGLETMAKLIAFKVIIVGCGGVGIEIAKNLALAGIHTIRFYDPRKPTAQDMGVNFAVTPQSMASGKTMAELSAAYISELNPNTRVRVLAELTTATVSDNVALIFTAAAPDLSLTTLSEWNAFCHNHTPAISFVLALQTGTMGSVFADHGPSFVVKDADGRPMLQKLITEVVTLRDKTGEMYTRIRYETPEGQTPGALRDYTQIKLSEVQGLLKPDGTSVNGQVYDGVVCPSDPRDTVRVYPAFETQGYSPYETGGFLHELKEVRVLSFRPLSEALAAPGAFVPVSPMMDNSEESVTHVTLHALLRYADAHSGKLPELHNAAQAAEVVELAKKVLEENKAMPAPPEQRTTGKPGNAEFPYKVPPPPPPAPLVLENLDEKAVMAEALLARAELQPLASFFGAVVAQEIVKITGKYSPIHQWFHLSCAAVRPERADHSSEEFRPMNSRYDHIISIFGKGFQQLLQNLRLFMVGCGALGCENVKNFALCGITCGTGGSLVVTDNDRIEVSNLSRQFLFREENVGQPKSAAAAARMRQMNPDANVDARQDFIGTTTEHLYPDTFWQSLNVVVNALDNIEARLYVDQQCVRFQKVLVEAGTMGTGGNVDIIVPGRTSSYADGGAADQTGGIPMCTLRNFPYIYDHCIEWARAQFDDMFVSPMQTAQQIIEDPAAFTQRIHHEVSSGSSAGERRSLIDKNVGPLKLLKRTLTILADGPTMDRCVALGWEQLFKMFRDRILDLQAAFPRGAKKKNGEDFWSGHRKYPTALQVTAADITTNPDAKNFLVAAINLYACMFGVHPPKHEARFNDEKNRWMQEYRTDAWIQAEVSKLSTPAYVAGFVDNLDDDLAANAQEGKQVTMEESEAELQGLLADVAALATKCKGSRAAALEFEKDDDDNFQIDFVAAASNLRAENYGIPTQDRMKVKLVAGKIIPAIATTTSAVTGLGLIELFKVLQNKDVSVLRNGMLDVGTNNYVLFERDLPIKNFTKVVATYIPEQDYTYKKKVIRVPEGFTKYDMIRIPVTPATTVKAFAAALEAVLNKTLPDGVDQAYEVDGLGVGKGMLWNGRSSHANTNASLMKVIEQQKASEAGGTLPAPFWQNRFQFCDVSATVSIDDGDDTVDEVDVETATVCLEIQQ

[3] = target: AMP-activated protein kinase, AMPK (Homo sapiens) (UniProt P54646+O43741+P54619+Q9UGJ0+Q9Y478+Q13131+Q9UGI9); experiment: AMP-dependent Kinase enzyme assay. An in vitro enzyme assay that detects ADP turnover that is directly proportional to AMPK activity. This uses naive AMPK that is activated during the assay with MK-8722; format: functional; conditions: 30 µM
[4] = target: Sialic acid-binding Ig-like lectin 9 (Homo sapiens) (UniProt Q9Y336); experiment: Hs-Siglec9 ALPHAscreen SOP 20170721; conditions: 10 µM
Sialic acid-binding Ig-like lectin 9 (Homo sapiens), sequence (Q9Y336 whole entry): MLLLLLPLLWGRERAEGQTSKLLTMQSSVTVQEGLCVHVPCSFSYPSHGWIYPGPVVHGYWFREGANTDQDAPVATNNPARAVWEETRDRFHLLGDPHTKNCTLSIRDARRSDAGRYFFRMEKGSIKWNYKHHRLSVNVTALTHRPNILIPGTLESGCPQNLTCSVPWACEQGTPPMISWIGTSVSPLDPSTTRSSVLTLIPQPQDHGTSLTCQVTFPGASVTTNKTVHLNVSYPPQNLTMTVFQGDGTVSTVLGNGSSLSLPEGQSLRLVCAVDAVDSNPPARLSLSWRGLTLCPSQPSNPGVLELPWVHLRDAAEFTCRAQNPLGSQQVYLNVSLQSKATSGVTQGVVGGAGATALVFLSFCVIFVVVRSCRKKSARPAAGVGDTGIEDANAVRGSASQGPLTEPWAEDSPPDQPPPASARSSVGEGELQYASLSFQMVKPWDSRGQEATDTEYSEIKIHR

Trypanosoma cruzi = experiment: Trypanosoma cruzi phosphomannomutase and mannose-1-phosphate guanylyltransferase assay; format: functional; conditions: 10 µM
[5] = target: T2, Arginase-2, mitochondrial (Homo sapiens) (UniProt P78540); experiment: in vitro enzyme assay to detect the production of urea directly proportional to the activity of Arginase II; format: functional; conditions: 33.3 µM; also: in the data most compounds retested in dose-response had high values
T2 sequence (whole entry): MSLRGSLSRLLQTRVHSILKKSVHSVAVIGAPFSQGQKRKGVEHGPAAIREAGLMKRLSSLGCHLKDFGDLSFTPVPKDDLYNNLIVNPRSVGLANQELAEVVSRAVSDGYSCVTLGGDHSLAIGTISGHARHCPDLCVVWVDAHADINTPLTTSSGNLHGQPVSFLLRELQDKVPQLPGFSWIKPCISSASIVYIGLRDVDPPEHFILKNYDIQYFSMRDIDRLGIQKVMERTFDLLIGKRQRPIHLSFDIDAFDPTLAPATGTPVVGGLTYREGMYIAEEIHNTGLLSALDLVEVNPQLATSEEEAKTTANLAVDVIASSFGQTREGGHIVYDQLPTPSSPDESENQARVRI

[6] = target: T3, Proteasome subunit beta (Trypanosoma cruzi) (UniProt O96673); experiment: Trypanosoma cruzi proteasome chymotrypsin-like activity (TcProtChymo) assay.; also: in the data most compounds retested in dose-response had high values; format: functional; conditions: 9.37 µM
T3 sequence (whole entry): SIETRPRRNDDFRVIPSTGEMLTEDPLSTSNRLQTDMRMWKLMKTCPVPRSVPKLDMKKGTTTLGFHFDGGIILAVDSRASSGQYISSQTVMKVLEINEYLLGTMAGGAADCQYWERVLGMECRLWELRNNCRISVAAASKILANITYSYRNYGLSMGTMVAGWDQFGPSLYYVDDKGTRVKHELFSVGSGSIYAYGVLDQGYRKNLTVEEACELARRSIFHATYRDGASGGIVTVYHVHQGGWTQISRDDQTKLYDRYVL

Homo sapiens = species: Homo sapiens; experiment: To identify inhibition of the IFN signalling (Jak-Stat) pathway via expression of an eGFP reporter gene under the control of an IFN-stimulated response element (ISRE) containing MxA promoter.; format: functional; conditions: 30 µM
[7] = target: T4, Tyrosyl-tRNA synthetase, putative (Trypanosoma cruzi (strain CL Brener)) (UniProt Q4DSP6); experiment: Trypanosoma cruzi tyrosyl tRNA synthetase (TcYRS) _High Tyrosine SOP; format: functional; conditions: 30 µM; also: in the data most compounds retested in dose-response had high values
T4 sequence (whole entry): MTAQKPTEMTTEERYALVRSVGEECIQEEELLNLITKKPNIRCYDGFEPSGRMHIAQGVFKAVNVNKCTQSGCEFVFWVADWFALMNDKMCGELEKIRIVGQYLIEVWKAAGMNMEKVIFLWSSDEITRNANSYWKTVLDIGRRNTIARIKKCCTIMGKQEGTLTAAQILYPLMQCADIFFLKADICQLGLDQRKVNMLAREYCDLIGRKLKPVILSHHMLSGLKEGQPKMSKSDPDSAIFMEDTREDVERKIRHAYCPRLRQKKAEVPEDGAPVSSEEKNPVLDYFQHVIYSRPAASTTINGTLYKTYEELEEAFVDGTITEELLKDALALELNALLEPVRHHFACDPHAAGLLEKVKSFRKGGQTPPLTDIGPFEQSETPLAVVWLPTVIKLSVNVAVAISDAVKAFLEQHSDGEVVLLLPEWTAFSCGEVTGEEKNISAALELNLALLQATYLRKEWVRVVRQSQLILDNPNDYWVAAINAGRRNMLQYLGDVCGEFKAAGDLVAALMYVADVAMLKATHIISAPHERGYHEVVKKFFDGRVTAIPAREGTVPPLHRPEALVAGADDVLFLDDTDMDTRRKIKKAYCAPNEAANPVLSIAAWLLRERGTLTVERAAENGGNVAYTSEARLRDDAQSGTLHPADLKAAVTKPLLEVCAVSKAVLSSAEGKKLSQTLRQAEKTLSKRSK

[8] = target: T4, Tyrosyl-tRNA synthetase, putative (Trypanosoma cruzi (strain CL Brener)); experiment: Trypanosoma cruzi tyrosyl tRNA synthetase (TcYRS) SOP; format: functional; conditions: 30 µM
[9] = target: Chromo domain-containing protein 1 (Saccharomyces cerevisiae (strain ATCC 204508 / S288c) (Baker's yeast)) (UniProt P32657); experiment: ScCHD-1 Enzyme Inhibition Assay; format: functional; conditions: 30 µM; also: in the data most compounds retested in dose-response had high values
Chromo domain-containing protein 1 (Saccharomyces cerevisiae (strain ATCC 204508 / S288c) (Baker's yeast)), sequence (P32657 whole entry, the tested form may be a part): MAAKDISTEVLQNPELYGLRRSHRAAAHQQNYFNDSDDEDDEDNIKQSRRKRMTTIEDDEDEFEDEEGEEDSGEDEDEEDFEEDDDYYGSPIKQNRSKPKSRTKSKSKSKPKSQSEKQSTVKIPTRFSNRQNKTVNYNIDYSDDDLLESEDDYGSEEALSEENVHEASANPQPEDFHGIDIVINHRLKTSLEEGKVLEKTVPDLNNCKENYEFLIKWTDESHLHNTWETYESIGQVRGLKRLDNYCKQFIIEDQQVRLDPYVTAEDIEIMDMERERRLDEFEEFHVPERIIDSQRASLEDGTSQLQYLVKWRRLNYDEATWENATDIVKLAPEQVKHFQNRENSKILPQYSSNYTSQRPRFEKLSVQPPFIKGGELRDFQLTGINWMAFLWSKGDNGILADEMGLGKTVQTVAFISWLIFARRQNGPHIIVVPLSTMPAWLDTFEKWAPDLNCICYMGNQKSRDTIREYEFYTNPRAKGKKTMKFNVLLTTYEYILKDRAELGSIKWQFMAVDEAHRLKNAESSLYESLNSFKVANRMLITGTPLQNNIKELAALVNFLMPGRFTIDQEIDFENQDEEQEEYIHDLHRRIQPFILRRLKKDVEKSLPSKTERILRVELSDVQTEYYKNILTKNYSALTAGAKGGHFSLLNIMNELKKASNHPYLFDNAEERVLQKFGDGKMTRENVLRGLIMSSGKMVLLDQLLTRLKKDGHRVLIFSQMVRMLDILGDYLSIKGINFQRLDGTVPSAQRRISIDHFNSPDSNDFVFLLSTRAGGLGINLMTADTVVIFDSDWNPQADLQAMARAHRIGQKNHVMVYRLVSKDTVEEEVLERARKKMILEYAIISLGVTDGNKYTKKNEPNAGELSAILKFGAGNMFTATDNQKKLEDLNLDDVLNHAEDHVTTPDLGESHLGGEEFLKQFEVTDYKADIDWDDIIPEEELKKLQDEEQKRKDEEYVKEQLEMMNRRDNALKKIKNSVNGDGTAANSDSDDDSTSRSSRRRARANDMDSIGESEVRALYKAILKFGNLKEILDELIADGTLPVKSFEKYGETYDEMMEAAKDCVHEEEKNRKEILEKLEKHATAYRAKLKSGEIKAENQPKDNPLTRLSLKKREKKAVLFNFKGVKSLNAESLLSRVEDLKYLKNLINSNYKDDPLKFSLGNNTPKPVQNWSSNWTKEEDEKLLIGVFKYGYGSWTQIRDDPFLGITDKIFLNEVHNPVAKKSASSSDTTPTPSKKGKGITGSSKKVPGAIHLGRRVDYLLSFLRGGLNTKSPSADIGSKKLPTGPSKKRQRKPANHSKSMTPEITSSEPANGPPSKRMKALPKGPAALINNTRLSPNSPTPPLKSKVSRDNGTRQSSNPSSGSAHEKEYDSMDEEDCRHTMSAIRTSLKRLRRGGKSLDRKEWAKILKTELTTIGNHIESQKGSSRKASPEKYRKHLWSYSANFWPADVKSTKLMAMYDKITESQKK

Protein translocase subunit SecA (Escherichia coli (strain K12)), sequence (P10408 whole entry): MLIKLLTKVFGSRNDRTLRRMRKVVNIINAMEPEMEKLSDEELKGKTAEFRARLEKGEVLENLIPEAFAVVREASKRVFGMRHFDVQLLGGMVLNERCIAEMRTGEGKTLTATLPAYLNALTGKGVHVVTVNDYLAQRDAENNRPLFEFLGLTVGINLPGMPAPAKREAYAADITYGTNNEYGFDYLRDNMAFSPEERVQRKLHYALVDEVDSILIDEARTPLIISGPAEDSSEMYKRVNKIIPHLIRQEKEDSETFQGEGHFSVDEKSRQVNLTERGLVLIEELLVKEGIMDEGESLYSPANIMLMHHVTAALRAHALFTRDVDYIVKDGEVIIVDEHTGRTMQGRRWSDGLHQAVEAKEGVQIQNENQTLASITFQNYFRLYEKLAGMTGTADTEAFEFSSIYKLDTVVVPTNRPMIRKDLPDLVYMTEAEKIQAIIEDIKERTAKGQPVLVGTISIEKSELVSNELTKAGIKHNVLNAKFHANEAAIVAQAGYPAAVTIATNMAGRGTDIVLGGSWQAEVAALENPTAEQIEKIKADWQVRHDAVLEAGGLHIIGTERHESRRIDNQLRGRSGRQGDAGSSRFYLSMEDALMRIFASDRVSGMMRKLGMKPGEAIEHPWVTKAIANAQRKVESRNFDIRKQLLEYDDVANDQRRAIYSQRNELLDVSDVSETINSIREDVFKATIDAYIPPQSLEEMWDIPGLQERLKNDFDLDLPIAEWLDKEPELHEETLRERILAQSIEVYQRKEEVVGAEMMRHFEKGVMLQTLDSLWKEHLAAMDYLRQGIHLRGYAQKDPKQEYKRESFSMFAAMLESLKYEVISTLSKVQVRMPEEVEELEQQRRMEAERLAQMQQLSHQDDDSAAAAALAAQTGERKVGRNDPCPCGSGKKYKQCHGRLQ

Row | Compound | Percent Effect [1] | Percent Effect [2] | Percent Effect [3] | Percent Effect [4] | Percent Effect (Trypanosoma cruzi) | Percent Effect [5] | Percent Effect [6] | Percent Effect (Homo sapiens) | Percent Effect [7] | Percent Effect [8] | Percent Effect [9]
1 | CCc1nc2n(n1)CC(NCc1ccnc(-c3ccccc3)n1)CC2 (stereo not given) | -0.451% | 0% | -2.11% | 2.45% | 6.26% | 3.6% | -4.32% | -20.9% | 3.45% | 6.17% | 0.195%
2 | Cc1nccc([C@@H]2C[C@@H]3CCN(S(C)(=O)=O)C[C@H]3O2)n1 | -4.82% | 8.11% | -5.02% | 10.6% | 7.14% | -0.744% | 7.64% | 6.16% | 8.6% | 13.6% | -3.19%
3 | c1ccc(CC2CCN(Cc3ccnc(-c4cccnc4)n3)CC2)cc1 | 0.966% | -4.05% | 9.39% | 1.78% | 0.198% | 1.16% | -1.56% | 18.1% | 4.3% | 6.49% | 7.16%
4 | Cc1cc(C(F)(F)F)c2c(C3CCN(S(=O)(=O)N(C)C)CC3)noc2n1 | -2.53% | 12.2% | 6.65% | 11.8% | -0.395% | 1.62% | 6.55% | 3.27% | 6.45% | 16.9% | -15.2%
5 | CCCc1nc(CN2CCN(Cc3noc(CCC)n3)CC2)no1 | -5.83% | 13.9% | -4.71% | 0.206% | -0.718% | -8.39% | 10.5% | 7.72% | 11.5% | 17.7% | -33.6%
6 | Cc1nc(C)n(CC2CCCN(Cc3nc(C4CC4)no3)C2)n1 (stereo not given) | -2.19% | 21.6% | -9.55% | 4.88% | 3.11% | -4.41% | 12.8% | 2.75% | 8.37% | 23.5% | -12.5%
7 | c1coc(CN2Cc3nccn3CC(Cn3cncn3)C2)c1 (stereo not given) | -4.49% | -2.74% | -1.24% | 1.11% | -2.38% | -4.39% | 6.25% | -3.99% | 1.04% | 1.24% | -1.23%
8 | Cc1noc(-c2ccc(N3CCCC(C(=O)N4CCSCC4)C3)nc2)n1 (stereo not given) | -5.7% | -2.74% | 24% | 1.74% | -3.92% | -1.36% | 6.57% | -0.682% | 1.07% | 2.5% | -3.84%
9 | CCn1c(CN2CCC(O)(C(=O)OC)CC2)nc2c(F)cccc21 | -3.73% | -44.7% | -3.77% | 0.565% | 8.27% | -3.06% | 7.85% | 11.3% | 5.39% | 9.76% | -12.4%
10 | CCc1nc2n(n1)CC(NCC(=O)Nc1cc(C)on1)CC2 (stereo not given) | -7.96% | 5.06% | -1.49% | 2.07% | -7.27% | 0.38% | 17.1% | 22.4% | -3.45% | -8.86% | -4.18%
11 | c1ccc(-n2ncc(CNCC3CCCN3c3cccnn3)n2)cc1 (stereo not given) | -3.03% | -28.9% | -19.7% | 8.84% | 11.7% | -5.4% | -3.64% | 6.81% | 12.3% | 18.5% | 0.0713%
12 | Cc1nccn1CCC1CCCCN1Cc1ccncc1 (stereo not given) | -5.73% | 8% | -13% | -0.0054% | -2.63% | 0.521% | 13.8% | 25.9% | 2.73% | 13.6% | -6.06%
13 | CCc1ccc(CN2CCCC(CO)(CCOC)C2)cc1 (stereo not given) | -2.06% | -5.41% | -3.48% | -7.57% | -4.79% | -6.7% | -0.258% | -5.11% | -1.07% | 1.24% | 1.15%
14 | CC(Cn1ccnc1)NC(=O)NCCNC(=O)C(C)C (stereo not given) | 2.77% | 23.7% | -2.17% | -3.21% | 0.94% | -4.6% | 15.4% | 31.2% | 3.43% | 19.5% | -9.78%
15 | CN(Cc1ccccc1F)C(=O)CS(=O)(=O)Cc1ccc(Cl)c(Cl)c1 | 0.269% | 10.4% | 6.8% | 0.809% | 2.06% | -8.21% | 4.29% | 9.03% | -6.67% | -296% | -20.3%
16 | CN(C(=O)Cn1nc(-c2ccc(F)cc2)oc1=O)C1CCS(=O)(=O)C1 (stereo not given) | 0.314% | 20.8% | -6.94% | 6.92% | 0.291% | 0% | 19.3% | 13.6% | 2.1% | 10.3% | -6.7%
17 | c1ccc(Cn2ccnc2CN2CCOC(Cn3cccn3)C2)cc1 (stereo not given) | -9.1% | 3.8% | 9.54% | 2.25% | -7.69% | -5.81% | 4.12% | 2.94% | 8.33% | 17.7% | -16.1%
18 | O=C(c1cccnc1)N1CCc2ncnc(C3CCOC3)c2CC1 (stereo not given) | 0.619% | 10.7% | 5.98% | -10.8% | -5.71% | 3.5% | 10.8% | 2.86% | 4.25% | 11.5% | 3.31%
19 | O=C(c1cccnc1N1CCOCC1)N1CCCC(n2ccnc2)C1 (stereo not given) | -1.05% | 18.4% | 3.79% | 3.27% | -3.76% | -1.53% | 9.36% | 0.0212% | 4.41% | 17.1% | -9.1%
20 | COc1cc(C)sc1C(=O)N1CCC(Nc2cccnc2)CC1 | -6.41% | -121% | 0.841% | 37.6% | 3.17% | 3.19% | 3% | 5.06% | 8.33% | 11.1% | 0.713%
